According to PubChem BioAssay (NCI):
This is part of a sample that, as a whole, favours compounds with a hit. Of some 83,000 tested, about 20% had one in any assay.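 Percent growth is the endpoint: 0 to 100 indicates growth inhibition (40 means 60% inhibition), 0 means no net growth, and negative values indicate cell death.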 The source made the active and inactive calls. The calls were made as follows: active = growth percent below 10; inactive = the rest.

Experiments:
Assay in all cases: NCI-60 one-dose screen, 48 h (100 = growth as untreated, 0 = no growth, -100 = all killed)
Conditions in all cases: 10 µM unless noted
EKVX NSCLC = system: EKVX NSCLC
SN12C renal = system: SN12C renal
UO-31 renal = system: UO-31 renal
TK-10 renal = system: TK-10 renal
ACHN renal = system: ACHN renal
CAKI-1 renal = system: CAKI-1 renal
CCRF-CEM leukemia = system: CCRF-CEM leukemia
MOLT-4 leukemia = system: MOLT-4 leukemia
SR leukemia = system: SR leukemia
A498 renal = system: A498 renal

Measured: growth

C=CCn1c(SCC(=O)c2ccccc2)nnc1-c1c[nH]c2ccccc12
inactive: EKVX NSCLC 95.8% | SN12C renal 92.7% | UO-31 renal 65.7% | TK-10 renal 144% | ACHN renal 93.8% | CAKI-1 renal 83.1% | CCRF-CEM leukemia 91.2% | MOLT-4 leukemia 92.8% | SR leukemia 76.5%

COC(=O)C(C)NS(=O)(=O)/N=C1\NC(=O)NC1=C(Cl)Cl (centres undefined)
inactive: EKVX NSCLC 104% | SN12C renal 98.7% | UO-31 renal 81.7% | TK-10 renal 140% | ACHN renal 98.2% | CAKI-1 renal 99% | CCRF-CEM leukemia 95.9% | MOLT-4 leukemia 100% | SR leukemia 93.2%

C#Cc1nc(C2=C(C)C(O)/C(=N/O)C2)cs1 (centres undefined)
active: UO-31 renal -91.1% | CCRF-CEM leukemia -27.7% | SR leukemia -32.8%
inactive: EKVX NSCLC 91.3% | SN12C renal 99.9% | TK-10 renal 162% | ACHN renal 21.5% | CAKI-1 renal 76.5% | MOLT-4 leukemia 86.5%

CC(O)C(NC(=O)C1CCCN1C(=O)CNC(=O)C1CC(=O)NCC(=O)NC(Cc2c[nH]c3ccccc23)C(=O)NC(Cc2ccc(O)cc2)C(=O)NCC(=O)NC(CO)C(=O)NC(CCC(N)=O)C(=O)NC(Cc2c[nH]c3ccccc23)C(=O)N1)C(=O)NCC(=O)NC(CCC(N)=O)C(=O)NC(CCCNC(=N)N)C(=O)NC(CC(=O)O)C(=O)O (centres undefined)
inactive: EKVX NSCLC 100% | SN12C renal 101% | UO-31 renal 83.3% | TK-10 renal 116% | ACHN renal 96.2% | CAKI-1 renal 91.5% | CCRF-CEM leukemia 94.7% | MOLT-4 leukemia 104% | SR leukemia 94.5%

COc1ccc(/C=C2\SC(=Nc3cc(C)on3)NC2=O)cc1
inactive: EKVX NSCLC 89.7% | SN12C renal 100% | UO-31 renal 85.5% | TK-10 renal 106% | ACHN renal 106% | CAKI-1 renal 96.6% | CCRF-CEM leukemia 101% | MOLT-4 leukemia 100% | SR leukemia 98.9%

Cn1ccnc1C(=O)/C=C/c1ccc(NC(=O)Nc2ccc(Cl)cc2)cc1
inactive: EKVX NSCLC 91.7% | SN12C renal 87.5% | UO-31 renal 97.7% | TK-10 renal 131% | CAKI-1 renal 69.6% | CCRF-CEM leukemia 62.9% | MOLT-4 leukemia 57.5% | SR leukemia 32.6%

O=[N+]([O-])c1ccc(O)c2ncccc12
inactive: EKVX NSCLC 26.2% | SN12C renal 42.1% | UO-31 renal 31.4% | TK-10 renal 55.6% | CAKI-1 renal 30.5% | A498 renal 55.7% | CCRF-CEM leukemia 17.7% | SR leukemia 14.6%

CCOC(=O)c1c(Nc2ccccc2)nn2c(-c3ccco3)c(C#N)cnc12
inactive: EKVX NSCLC 75.7% | SN12C renal 92.9% | UO-31 renal 71% | ACHN renal 56.5% | CAKI-1 renal 90.1% | A498 renal 45.1% | CCRF-CEM leukemia 82.4% | MOLT-4 leukemia 92.2%

C/C(=N\NC(N)=O)c1c(O)sc(=O)[nH]c1=O
inactive: EKVX NSCLC 95.8% | SN12C renal 97.1% | UO-31 renal 87.1% | TK-10 renal 110% | ACHN renal 101% | CAKI-1 renal 96.9% | CCRF-CEM leukemia 100% | SR leukemia 114%

CN1CCc2c(sc3ncnc(N/N=C/c4ccc(Cl)c(Cl)c4)c23)C1
active: ACHN renal -84.7% | CCRF-CEM leukemia 8.1% | SR leukemia -22.8%
inactive: EKVX NSCLC 60.8% | SN12C renal 81.2% | UO-31 renal 29.7% | TK-10 renal 137% | CAKI-1 renal 10.6%

Cc1cc2nc3c4cc(Cl)ccc4n(CC(=S)NCCN(C)C)c3nc2cc1C
active: EKVX NSCLC 4.02% | UO-31 renal -68.1% | CAKI-1 renal -92.3% | CCRF-CEM leukemia -49.3% | MOLT-4 leukemia -60.3% | SR leukemia -43.8%
inactive: SN12C renal 40.9% | TK-10 renal 55.6%

CC1=C(C)C(=O)C(Nc2ccccc2)=C(Cl)C1=O
inactive: EKVX NSCLC 55.2% | SN12C renal 91.1% | UO-31 renal 98.8% | TK-10 renal 128% | CAKI-1 renal 96.1% | A498 renal 91.2% | MOLT-4 leukemia 12.7% | SR leukemia 62.9%
active: CCRF-CEM leukemia 5.28%

O=C(N/N=C/c1ccc[nH]1)c1[nH]c2ccc(Br)cc2c1-c1ccccc1
inactive: EKVX NSCLC 24.4% | SN12C renal 28.7% | UO-31 renal 12.3% | TK-10 renal 44.5% | CAKI-1 renal 21.2%
active: CCRF-CEM leukemia 5.27% | MOLT-4 leukemia 5.94% | SR leukemia 1.89%

COc1cccc(-c2nn(-c3ccccc3)cc2-c2ccnc(N3CCN(C(=O)c4ccccc4)CC3)c2)c1
inactive: EKVX NSCLC 103% | SN12C renal 87.6% | UO-31 renal 72.3% | TK-10 renal 127% | CAKI-1 renal 86.2% | A498 renal 66.9% | CCRF-CEM leukemia 52.9% | MOLT-4 leukemia 43.8% | SR leukemia 27.5%

Cc1ccc(-c2nc(C(Cl)Cl)nc3cc(-c4ccccc4)nn23)cc1
inactive: SN12C renal 51.4% | UO-31 renal 45.3% | TK-10 renal 23.7% | CCRF-CEM leukemia 37.8% | MOLT-4 leukemia 10.4%
active: EKVX NSCLC -0.218% | CAKI-1 renal -22.9% | A498 renal -31.3% | SR leukemia 1.15%

CNC(=O)c1cc(-c2ccc(NC(=O)Nc3ccc(N4CCOCC4)c(C(F)(F)F)c3)cc2)nc2cccnc12
inactive: EKVX NSCLC 76.6% | SN12C renal 41.6% | UO-31 renal 43.2% | TK-10 renal 156% | CAKI-1 renal 64% | A498 renal 79.9% | CCRF-CEM leukemia 40.5% | MOLT-4 leukemia 34.6% | SR leukemia 13.6%

N#Cc1ccc(C(=O)CSc2nc(Nc3ccc(S(N)(=O)=O)cc3)c3ccccc3n2)cc1
inactive: EKVX NSCLC 104% | SN12C renal 100% | UO-31 renal 95.6% | TK-10 renal 110% | CAKI-1 renal 102% | CCRF-CEM leukemia 94.7% | MOLT-4 leukemia 106% | SR leukemia 95.9%

CCCC(=O)NC(c1ccc(N(CC)CC)cc1)c1cc(C)c2cccnc2c1O (centres undefined)
inactive: EKVX NSCLC 19.2% | SN12C renal 26.6% | TK-10 renal 31.6% | ACHN renal 10.7% | CAKI-1 renal 18.7%
active: UO-31 renal 3.42% | CCRF-CEM leukemia 6.15% | SR leukemia 5.57%

NS(=O)(=O)c1cccc(Nc2nc(SCC(=O)c3ccc([N+](=O)[O-])cc3)nc3ccccc23)c1
inactive: EKVX NSCLC 70.9% | SN12C renal 56.9% | UO-31 renal 40.5% | TK-10 renal 95.6% | ACHN renal 45.8% | CAKI-1 renal 27.6% | CCRF-CEM leukemia 12% | SR leukemia 17.5%

C[C@@H]1CN(c2ccc3ncc(C#Cc4cncc(C(=O)Nc5ccc(CN6CCN(C)CC6)c(C(F)(F)F)c5)c4)n3n2)C[C@H](C)O1
active: EKVX NSCLC -18.9% | SN12C renal -26.7% | UO-31 renal -87.9% | TK-10 renal -91.1% | CAKI-1 renal -94.1% | A498 renal -90.4% | CCRF-CEM leukemia 3.83% | MOLT-4 leukemia 1.65% | SR leukemia -24.3%

COC(=O)C1CN(S(=O)(=O)/N=C2\NC(=O)NC2=C(Cl)Cl)C1
inactive: EKVX NSCLC 104% | SN12C renal 101% | UO-31 renal 88.7% | TK-10 renal 139% | ACHN renal 106% | CAKI-1 renal 101% | CCRF-CEM leukemia 95.5% | SR leukemia 94.4%

Cc1ccc2c(n1)C(=O)C(Cl)=C(Nc1cccc(C(C)C)c1)C2=O
inactive: EKVX NSCLC 65% | SN12C renal 31.9% | UO-31 renal 50.3% | TK-10 renal 119% | CAKI-1 renal 75.3% | A498 renal 71.4% | CCRF-CEM leukemia 14.8% | SR leukemia 24%

O=C(N/N=C/c1cccs1)c1[nH]c2ccc(Br)cc2c1-c1ccccc1
active: CCRF-CEM leukemia 8.56% | SR leukemia 6.19%
inactive: EKVX NSCLC 42.2% | SN12C renal 45.7% | UO-31 renal 49.4% | TK-10 renal 121% | ACHN renal 28.5% | CAKI-1 renal 25.7%

N#Cc1c(-c2ccc(Cl)cc2)nc(SCc2ccc(F)cc2)nc1N1CCNCC1
active: MOLT-4 leukemia 7.99% | SR leukemia -48.5%
inactive: EKVX NSCLC 73.7% | SN12C renal 52.2% | UO-31 renal 51.3% | TK-10 renal 92.7% | CAKI-1 renal 49.8% | A498 renal 65% | CCRF-CEM leukemia 37%

C#Cc1nc(C2=C(C)C(O)CC2)cs1 (centres undefined)
active: UO-31 renal -66.1%
inactive: EKVX NSCLC 113% | SN12C renal 101% | TK-10 renal 151% | CAKI-1 renal 110% | CCRF-CEM leukemia 102% | MOLT-4 leukemia 95.1% | SR leukemia 78.7%

COc1cc(/C=C/C(=O)c2cc(OC)c(OC)c(OC)c2)ccc1OCc1ccccc1
inactive: EKVX NSCLC 51.6% | SN12C renal 69.7% | UO-31 renal 45.5% | TK-10 renal 153% | CAKI-1 renal 42% | MOLT-4 leukemia 26.2%
active: CCRF-CEM leukemia 4.39% | SR leukemia 6.67%

Cc1ccc(/C=C/c2nn3c(-c4ccco4)nnc3s2)cc1C
inactive: EKVX NSCLC 82.8% | SN12C renal 90.8% | UO-31 renal 80.8% | TK-10 renal 116% | CAKI-1 renal 90.8% | A498 renal 87% | CCRF-CEM leukemia 104% | MOLT-4 leukemia 97.8% | SR leukemia 90.1%

C#Cc1nc(C2=C(C)/C(=N/OCc3ccccc3)CC2)cs1
active: UO-31 renal -93.8% | ACHN renal 0.823% | CAKI-1 renal -20.1% | CCRF-CEM leukemia -30.2% | SR leukemia -52.4%
inactive: EKVX NSCLC 19.4% | SN12C renal 66.6% | TK-10 renal 158%

NS(=O)(=O)c1cccc(Nc2nc(SCC(=O)c3ccc(Cl)cc3)nc3ccccc23)c1
inactive: EKVX NSCLC 77.4% | SN12C renal 63.4% | UO-31 renal 84.2% | TK-10 renal 123% | CAKI-1 renal 62.3% | A498 renal 85.2% | CCRF-CEM leukemia 85.7% | MOLT-4 leukemia 82.8% | SR leukemia 59.2%

COc1ccc(NC2=CC(=O)C(C)=C(C)C2=O)cc1
inactive: EKVX NSCLC 78.8% | SN12C renal 86.4% | UO-31 renal 81.2% | TK-10 renal 156% | CAKI-1 renal 93.5% | A498 renal 84.4% | CCRF-CEM leukemia 70.1% | MOLT-4 leukemia 75.6% | SR leukemia 82.3%
